Laboratory results from publication PMC7862700, “An all-to-all approach to the identification of sequence-specific readers for epigenetic DNA modifications on cytosine”.

Assays:
Assay in all cases: DAPPL (digital affinity profiling via proximity ligation, sequencing); 10 mM Tris-HCl pH 7.5, 50 mM NaCl, 1 mM DTT, 4% glycerol, room temperature, 30 min; GST-TFs on glutathione beads, 16-mer random dsDNA library, 0.1% formaldehyde crosslink after washing; high values mean tight binding
Conditions in all cases: protein: recombinant; tags: N-terminal GST; dsDNA, one strand shown
ELK1 = biological target: T1, ELK1 (Homo sapiens, UniProt P19419 1-428)
T1 sequence: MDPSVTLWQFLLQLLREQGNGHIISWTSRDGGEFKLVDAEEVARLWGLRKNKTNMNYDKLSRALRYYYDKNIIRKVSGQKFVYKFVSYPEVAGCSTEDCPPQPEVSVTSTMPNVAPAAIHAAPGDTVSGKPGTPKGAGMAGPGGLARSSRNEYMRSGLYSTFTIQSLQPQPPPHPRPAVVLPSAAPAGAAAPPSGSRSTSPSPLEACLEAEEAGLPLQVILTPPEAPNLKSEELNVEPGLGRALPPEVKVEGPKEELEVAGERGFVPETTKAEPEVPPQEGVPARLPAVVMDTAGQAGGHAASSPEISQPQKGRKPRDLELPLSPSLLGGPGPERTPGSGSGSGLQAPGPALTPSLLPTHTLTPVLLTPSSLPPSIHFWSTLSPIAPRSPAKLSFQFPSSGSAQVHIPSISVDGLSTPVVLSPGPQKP
How it was run: (§1)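 A tag-only sample was pooled with DNA-barcoded human transcription factors that had been expressed in yeast as GST fusions and captured on glutathione beads. The pools were incubated for 30 min at room temperature with 200 nmole of a random double-stranded 16-mer DNA library in Tris/NaCl/DTT/glycerol buffer, then washed, crosslinked with 0.1% formaldehyde, proximity-ligated (BsaI/T4 ligase, 1 h, 37 °C), PCR-amplified and sequenced on an Illumina NextSeq500. Binding signal is each hexamer's read frequency for a factor divided by its frequency for the tag-only sample.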

GABPA = biological target: T2, GABPA (Homo sapiens, UniProt Q06546 1-454)
T2 sequence: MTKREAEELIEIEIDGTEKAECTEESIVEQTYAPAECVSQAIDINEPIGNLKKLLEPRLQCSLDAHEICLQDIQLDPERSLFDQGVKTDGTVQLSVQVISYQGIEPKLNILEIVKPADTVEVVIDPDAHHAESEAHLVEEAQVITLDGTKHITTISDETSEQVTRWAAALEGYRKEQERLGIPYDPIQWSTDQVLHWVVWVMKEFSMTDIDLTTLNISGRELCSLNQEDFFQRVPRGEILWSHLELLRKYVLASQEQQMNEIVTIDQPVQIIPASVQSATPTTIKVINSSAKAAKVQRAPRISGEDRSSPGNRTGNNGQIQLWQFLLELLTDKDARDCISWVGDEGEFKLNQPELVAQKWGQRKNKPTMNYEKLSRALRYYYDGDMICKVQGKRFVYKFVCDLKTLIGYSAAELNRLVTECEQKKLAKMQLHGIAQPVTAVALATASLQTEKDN
How it was run: as §1

ERG = biological target: T3, ERG (Homo sapiens, UniProt P11308 1-479)
T3 sequence: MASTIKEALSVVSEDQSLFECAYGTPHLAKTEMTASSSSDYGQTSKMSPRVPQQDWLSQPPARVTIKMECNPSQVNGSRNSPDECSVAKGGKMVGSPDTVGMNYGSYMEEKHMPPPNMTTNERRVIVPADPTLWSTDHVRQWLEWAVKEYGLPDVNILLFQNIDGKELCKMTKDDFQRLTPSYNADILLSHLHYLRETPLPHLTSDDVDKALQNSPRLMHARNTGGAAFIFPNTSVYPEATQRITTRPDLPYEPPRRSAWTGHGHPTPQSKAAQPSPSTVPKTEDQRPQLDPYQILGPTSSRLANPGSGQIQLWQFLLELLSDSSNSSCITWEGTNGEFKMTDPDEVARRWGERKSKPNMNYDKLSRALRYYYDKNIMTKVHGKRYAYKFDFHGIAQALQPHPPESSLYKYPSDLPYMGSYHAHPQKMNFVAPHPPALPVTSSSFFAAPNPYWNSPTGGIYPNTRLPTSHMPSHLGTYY
How it was run: as §1

ELF1 = ELF1 (Homo sapiens, UniProt P32519 1-619)
Chain of ELF1 (P32519 whole entry): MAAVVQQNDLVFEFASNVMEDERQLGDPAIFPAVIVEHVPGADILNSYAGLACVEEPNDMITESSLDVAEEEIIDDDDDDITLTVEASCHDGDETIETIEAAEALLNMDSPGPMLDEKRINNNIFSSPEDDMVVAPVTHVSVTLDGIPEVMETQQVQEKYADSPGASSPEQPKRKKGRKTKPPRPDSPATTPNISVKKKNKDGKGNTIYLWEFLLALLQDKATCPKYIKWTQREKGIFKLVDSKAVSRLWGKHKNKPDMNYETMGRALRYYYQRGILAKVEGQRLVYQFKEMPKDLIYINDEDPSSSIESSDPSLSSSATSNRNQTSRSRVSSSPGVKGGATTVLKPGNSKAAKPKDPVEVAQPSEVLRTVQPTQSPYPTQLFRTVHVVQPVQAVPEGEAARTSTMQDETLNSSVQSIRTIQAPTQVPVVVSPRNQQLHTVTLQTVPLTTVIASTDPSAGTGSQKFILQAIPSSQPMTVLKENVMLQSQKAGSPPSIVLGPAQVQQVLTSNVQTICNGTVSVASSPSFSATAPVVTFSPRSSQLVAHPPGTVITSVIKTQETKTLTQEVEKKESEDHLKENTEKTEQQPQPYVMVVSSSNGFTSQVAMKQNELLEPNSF
How it was run: as §1

ETV5 = ETV5 (Homo sapiens, UniProt P41161 1-510)
Chain of ETV5 (P41161 whole entry): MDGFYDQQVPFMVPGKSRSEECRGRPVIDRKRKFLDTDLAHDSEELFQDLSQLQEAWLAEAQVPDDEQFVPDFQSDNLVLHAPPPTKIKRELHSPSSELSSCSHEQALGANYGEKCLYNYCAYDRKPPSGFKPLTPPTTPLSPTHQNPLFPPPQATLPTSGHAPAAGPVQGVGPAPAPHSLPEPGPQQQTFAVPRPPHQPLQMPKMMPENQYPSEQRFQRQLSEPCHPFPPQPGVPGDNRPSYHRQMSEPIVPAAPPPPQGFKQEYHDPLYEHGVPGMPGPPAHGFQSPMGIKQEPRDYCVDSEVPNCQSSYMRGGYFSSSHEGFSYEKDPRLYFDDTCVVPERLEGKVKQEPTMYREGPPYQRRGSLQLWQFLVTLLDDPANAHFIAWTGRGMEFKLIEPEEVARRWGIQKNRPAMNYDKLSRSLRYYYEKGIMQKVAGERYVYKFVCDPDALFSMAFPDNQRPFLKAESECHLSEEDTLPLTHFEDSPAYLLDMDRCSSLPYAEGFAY
How it was run: as §1

ELF4 = ELF4 (Homo sapiens, UniProt Q99607 1-663)
Chain of ELF4 (Q99607 whole entry): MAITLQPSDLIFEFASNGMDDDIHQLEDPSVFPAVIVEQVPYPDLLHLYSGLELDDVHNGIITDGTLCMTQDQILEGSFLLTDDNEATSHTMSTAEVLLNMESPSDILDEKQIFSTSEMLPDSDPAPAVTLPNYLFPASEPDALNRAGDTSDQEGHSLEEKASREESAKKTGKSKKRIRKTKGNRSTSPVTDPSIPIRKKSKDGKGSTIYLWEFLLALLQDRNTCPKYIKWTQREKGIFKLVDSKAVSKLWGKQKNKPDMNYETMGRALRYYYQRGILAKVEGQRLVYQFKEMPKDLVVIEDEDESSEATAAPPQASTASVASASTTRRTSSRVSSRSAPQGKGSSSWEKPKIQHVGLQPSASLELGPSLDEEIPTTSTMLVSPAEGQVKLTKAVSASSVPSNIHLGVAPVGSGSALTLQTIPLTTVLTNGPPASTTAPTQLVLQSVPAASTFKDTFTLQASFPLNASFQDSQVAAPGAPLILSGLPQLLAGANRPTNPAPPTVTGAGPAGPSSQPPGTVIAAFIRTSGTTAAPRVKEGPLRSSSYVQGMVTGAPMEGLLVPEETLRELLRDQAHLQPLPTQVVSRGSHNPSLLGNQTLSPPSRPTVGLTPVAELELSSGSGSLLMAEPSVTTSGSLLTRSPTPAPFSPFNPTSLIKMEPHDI
How it was run: as §1

ELF3 = biological target: T4, ELF3 (Homo sapiens, UniProt P78545 1-371)
T4 sequence: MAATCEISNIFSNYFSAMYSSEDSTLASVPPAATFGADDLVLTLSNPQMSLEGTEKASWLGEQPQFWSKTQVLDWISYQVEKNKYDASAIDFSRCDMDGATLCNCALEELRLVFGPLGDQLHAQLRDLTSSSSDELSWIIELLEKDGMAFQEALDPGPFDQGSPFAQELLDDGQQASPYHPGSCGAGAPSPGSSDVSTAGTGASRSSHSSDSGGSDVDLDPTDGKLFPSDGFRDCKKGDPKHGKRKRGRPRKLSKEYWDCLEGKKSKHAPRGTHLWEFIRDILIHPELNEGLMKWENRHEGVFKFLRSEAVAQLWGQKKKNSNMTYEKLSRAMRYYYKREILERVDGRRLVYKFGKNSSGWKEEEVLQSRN
How it was run: as §1

ERF = biological target: T5, ERF (Homo sapiens, UniProt P50548 1-548)
T5 sequence: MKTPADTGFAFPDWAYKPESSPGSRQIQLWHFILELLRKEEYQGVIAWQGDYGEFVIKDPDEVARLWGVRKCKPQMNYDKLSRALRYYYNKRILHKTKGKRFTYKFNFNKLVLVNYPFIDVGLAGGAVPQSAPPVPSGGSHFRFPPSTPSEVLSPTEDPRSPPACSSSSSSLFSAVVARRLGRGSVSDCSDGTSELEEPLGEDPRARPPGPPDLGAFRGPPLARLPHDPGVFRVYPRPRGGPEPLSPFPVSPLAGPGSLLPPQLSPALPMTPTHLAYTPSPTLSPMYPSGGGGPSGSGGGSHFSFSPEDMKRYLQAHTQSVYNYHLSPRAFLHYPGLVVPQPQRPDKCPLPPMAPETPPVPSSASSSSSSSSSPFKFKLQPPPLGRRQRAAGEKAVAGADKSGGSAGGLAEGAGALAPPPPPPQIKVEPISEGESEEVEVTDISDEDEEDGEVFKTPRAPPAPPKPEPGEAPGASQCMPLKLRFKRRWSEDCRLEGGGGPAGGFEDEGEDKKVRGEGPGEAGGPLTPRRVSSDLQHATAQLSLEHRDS
How it was run: as §1

ETV3L = biological target: T6, ETV3L (Homo sapiens, UniProt Q6ZN32 1-361)
T6 sequence: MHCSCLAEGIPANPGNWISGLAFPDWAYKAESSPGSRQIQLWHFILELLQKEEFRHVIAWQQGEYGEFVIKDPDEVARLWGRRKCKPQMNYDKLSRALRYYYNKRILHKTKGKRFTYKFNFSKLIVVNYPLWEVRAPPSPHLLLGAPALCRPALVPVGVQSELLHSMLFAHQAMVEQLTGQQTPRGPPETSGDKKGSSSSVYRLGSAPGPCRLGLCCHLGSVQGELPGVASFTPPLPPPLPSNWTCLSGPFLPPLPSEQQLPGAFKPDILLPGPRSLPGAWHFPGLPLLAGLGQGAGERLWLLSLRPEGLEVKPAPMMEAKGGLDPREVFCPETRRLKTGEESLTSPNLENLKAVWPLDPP
How it was run: as §1

ETS2 = biological target: T7, ETS2 (Homo sapiens, UniProt P15036 1-469)
T7 sequence: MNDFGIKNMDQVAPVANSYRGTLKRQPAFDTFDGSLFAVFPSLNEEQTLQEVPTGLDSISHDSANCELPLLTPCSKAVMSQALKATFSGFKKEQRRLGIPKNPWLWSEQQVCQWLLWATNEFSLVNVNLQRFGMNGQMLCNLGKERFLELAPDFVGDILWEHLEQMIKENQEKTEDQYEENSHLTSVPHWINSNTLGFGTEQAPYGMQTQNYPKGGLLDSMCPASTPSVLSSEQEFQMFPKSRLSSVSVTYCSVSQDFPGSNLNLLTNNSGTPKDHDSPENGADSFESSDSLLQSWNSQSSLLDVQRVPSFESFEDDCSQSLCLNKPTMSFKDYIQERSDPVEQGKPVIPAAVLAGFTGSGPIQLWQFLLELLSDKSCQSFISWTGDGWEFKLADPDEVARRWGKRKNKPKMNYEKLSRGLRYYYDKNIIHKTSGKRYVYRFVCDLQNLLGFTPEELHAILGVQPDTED
How it was run: as §1

ETV3 = biological target: T8, ETV3 (Homo sapiens, UniProt P41162-2 1-143)
T8 sequence: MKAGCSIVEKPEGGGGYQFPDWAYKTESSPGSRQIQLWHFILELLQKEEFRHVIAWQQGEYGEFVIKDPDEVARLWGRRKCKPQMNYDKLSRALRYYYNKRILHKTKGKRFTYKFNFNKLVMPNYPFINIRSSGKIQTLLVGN
How it was run: as §1

ELK4 = biological target: T9, ELK4 (Homo sapiens, UniProt P28324-2 1-405)
T9 sequence: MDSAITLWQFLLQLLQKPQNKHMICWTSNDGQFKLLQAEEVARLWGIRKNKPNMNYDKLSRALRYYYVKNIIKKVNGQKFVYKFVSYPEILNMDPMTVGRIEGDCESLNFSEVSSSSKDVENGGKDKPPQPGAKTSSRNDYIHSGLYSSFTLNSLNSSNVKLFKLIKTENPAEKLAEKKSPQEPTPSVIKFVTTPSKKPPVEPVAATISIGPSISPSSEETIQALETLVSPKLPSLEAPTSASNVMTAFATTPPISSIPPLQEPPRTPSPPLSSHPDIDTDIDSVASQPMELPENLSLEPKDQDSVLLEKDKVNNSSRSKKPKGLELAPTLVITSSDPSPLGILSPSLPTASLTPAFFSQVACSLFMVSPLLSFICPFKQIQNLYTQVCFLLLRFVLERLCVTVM
How it was run: as §1

ETV2 = biological target: T10, ETV2 (Homo sapiens, UniProt O00321 1-342)
T10 sequence: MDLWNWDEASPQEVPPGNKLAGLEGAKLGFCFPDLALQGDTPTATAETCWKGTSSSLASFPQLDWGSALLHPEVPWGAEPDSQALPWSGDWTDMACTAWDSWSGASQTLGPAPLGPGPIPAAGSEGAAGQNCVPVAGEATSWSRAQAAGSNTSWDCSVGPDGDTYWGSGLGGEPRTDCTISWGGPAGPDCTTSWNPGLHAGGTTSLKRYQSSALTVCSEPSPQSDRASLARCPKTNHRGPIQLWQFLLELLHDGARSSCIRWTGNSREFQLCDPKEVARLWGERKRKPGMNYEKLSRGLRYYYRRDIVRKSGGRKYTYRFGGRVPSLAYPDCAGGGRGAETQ
How it was run: as §1

ETV1 = ETV1 (Homo sapiens, UniProt P50549 1-477)
Chain of ETV1 (P50549 whole entry): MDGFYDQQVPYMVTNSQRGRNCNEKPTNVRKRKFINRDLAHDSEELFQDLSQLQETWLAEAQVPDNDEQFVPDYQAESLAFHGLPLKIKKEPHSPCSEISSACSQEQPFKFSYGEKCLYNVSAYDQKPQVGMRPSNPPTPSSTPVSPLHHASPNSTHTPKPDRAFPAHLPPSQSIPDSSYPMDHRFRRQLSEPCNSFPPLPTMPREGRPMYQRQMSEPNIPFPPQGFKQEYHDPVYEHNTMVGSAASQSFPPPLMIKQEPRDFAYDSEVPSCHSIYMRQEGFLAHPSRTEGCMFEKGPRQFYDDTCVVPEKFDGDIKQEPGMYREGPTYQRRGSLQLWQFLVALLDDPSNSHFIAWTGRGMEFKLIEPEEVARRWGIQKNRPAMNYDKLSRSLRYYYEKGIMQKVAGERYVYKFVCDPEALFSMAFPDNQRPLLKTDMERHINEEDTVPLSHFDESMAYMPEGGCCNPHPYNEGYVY
How it was run: as §1

SPDEF = biological target: T11, SPDEF (Homo sapiens, UniProt O95238 1-335)
T11 sequence: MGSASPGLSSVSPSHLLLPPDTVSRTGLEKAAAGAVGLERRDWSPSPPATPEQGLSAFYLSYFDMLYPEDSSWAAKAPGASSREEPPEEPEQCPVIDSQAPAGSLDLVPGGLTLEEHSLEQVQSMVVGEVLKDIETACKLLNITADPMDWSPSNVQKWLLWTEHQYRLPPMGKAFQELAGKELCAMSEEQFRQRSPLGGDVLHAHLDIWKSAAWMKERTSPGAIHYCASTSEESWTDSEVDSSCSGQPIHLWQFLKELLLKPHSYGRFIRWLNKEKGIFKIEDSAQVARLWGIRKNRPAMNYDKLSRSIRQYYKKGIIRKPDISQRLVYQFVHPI
How it was run: as §1

ETV7 = biological target: T12, ETV7 (Homo sapiens, UniProt Q9Y603 1-341)
T12 sequence: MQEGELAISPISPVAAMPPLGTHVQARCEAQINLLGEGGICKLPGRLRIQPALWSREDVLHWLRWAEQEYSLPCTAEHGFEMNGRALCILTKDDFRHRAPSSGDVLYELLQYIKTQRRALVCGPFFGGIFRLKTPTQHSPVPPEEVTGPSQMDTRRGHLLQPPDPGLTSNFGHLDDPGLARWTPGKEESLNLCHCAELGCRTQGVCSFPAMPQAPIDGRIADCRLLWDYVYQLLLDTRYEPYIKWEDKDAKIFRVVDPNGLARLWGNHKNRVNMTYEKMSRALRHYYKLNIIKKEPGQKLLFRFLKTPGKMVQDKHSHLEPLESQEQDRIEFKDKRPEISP
How it was run: as §1

ETV6 = ETV6 (Homo sapiens, UniProt P41212 1-452)
Chain of ETV6 (P41212 whole entry): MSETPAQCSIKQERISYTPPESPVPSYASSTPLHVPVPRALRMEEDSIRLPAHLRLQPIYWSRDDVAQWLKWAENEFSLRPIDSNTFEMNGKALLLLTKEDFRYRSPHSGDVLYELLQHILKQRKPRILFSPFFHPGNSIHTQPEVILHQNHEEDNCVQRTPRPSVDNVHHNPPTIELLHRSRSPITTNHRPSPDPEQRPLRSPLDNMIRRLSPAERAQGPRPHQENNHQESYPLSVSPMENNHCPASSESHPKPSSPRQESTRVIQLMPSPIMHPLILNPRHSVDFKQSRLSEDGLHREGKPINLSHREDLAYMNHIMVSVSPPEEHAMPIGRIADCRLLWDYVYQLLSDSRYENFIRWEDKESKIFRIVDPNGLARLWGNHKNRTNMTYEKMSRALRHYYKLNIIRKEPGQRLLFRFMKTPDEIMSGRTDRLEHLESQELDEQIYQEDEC
How it was run: as §1

Row | Sequence | binding signal (ELK1) | binding signal (GABPA) | binding signal (ERG) | binding signal (ELF1) | binding signal (ETV5) | binding signal (ELF4) | binding signal (ELF3) | binding signal (ERF) | binding signal (ETV3L) | binding signal (ETS2) | binding signal (ETV3) | binding signal (ELK4) | binding signal (ETV2) | binding signal (ETV1) | binding signal (SPDEF) | binding signal (ETV7) | binding signal (ETV6)
1 | CCCAAG | 1.07 fold enrichment (6-mer frequency, TF over GST control) | 1.07 fold enrichment (6-mer frequency, TF over GST control) | 1.04 fold enrichment (6-mer frequency, TF over GST control) | 1.06 fold enrichment (6-mer frequency, TF over GST control) | 1.01 fold enrichment (6-mer frequency, TF over GST control) | 1.03 fold enrichment (6-mer frequency, TF over GST control) | 1.12 fold enrichment (6-mer frequency, TF over GST control) | 1.06 fold enrichment (6-mer frequency, TF over GST control) | 1.01 fold enrichment (6-mer frequency, TF over GST control) | 1 fold enrichment (6-mer frequency, TF over GST control) | 1.03 fold enrichment (6-mer frequency, TF over GST control) |  |  |  |  |  | 
2 | TCAGTT | 1.03 fold enrichment (6-mer frequency, TF over GST control) |  | 1.03 fold enrichment (6-mer frequency, TF over GST control) |  | 1 fold enrichment (6-mer frequency, TF over GST control) |  |  |  | 1.05 fold enrichment (6-mer frequency, TF over GST control) | 1.04 fold enrichment (6-mer frequency, TF over GST control) | 1.05 fold enrichment (6-mer frequency, TF over GST control) | 1.08 fold enrichment (6-mer frequency, TF over GST control) | 1.05 fold enrichment (6-mer frequency, TF over GST control) | 1.04 fold enrichment (6-mer frequency, TF over GST control) | 1.04 fold enrichment (6-mer frequency, TF over GST control) | 1.02 fold enrichment (6-mer frequency, TF over GST control) | 1.03 fold enrichment (6-mer frequency, TF over GST control)
